The results in this text go back to PubChem BioAssay (NCI).

“And” between values parts separate entries of the source, which are not always exact repeats. Equal values may be shown once. Compounds without any hit were thinned out: in the full panel of roughly 83,000, 20% have a hit.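 Assay: single dose, 48 h. Readout: percent growth (0 = no net growth; negative = cell death). Active: <10.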 The source made the active and inactive calls.

For the first assay, the system named is SN12C renal. Description: NCI-60 one-dose screen, 48 h (100 = growth as untreated, 0 = no growth, -100 = all killed). As to conditions: 10 µM unless noted.
With `CC1CCCC(=O)O1` (stereo unspecified), the growth is 111% (inactive).
Take `Cc1ccc(S(=O)(=O)NCN2C(=O)c3ccccc3C2=O)cc1`: the growth is 98% (inactive).
In the case of `O=C(N/N=C/c1cccc2ccccc12)C1CC1`, the growth was 104% (inactive) and 88.6% (inactive).
In the case of `CN(C)CCCNC1=C(Cl)C(=O)c2ccccc2C1=O`, the growth is 67.1% (inactive) and -98.3% (active).
The same measure, in the same setting: under `COc1ccc2nc(Cl)cc(C)c2c1` stands 107% (inactive) and 103% (inactive); under `OCc1ccccn1`, 97.4% (inactive); under `Nc1ccccc1SC1CC(=O)N(c2cccc3ccccc23)C1=O` (stereo unspecified), 98.3% (inactive).
For the compound `NC(=O)c1ccccc1OCC(O)CO` (stereo unspecified), the growth is 101% (inactive).
Turning to `Nc1ccccc1Nc1ccccc1`, the growth is 70% (inactive) and 72.6% (inactive).
In the case of `N/C(=N\N=C\c1ccc2c(c1)OCO2)N/N=C\c1ccc2c(c1)OCO2`, the growth was 107% (inactive) and 89% (inactive).
For the compound `N#C/C(=C/c1c(O)ccc2ccccc12)C(N)=O`, the growth is 108% (inactive).
For `Oc1ccc(/C=C/c2ccccc2)cc1`, the growth is 74.5% (inactive) and 72.4% (inactive).
For `COc1ccc2ccccc2c1/C=N/N1CCCCC1`, the growth is 96.9% (inactive).
`O=C(Nc1cccc(-n2ccc3c(NC(=O)c4ccccc4)nccc32)c1)c1ccc(Cl)c(C(F)(F)F)c1`: the growth is -40% (active) and 64.5% (inactive).
For the compound `CCOc1ccc(Nc2c3ccccc3nc3ccccc23)cc1`, the growth was 81.8% (inactive) and 20.6% (inactive) and 27.6% (inactive).
`CCOc1ccc2cc(-c3nn(CC4CCN(C)CC4)c4ncnc(N)c34)ccc2c1`: the growth is 83.7% (inactive).
The same measure, in the same setting: for `C[N+](C)(C)CN1C(=O)c2ccccc2C1=O` the value was 100% (inactive).
With `S=C(S)N1CCCC1`, the growth was 96.4% (inactive) and 109% (inactive).
For `O=C1C2=C(C(=O)c3ccccc31)C(O)(S(=O)(=O)O)C(O)(S(=O)(=O)O)C1N=CC=CC21` (stereo unspecified), the growth is 34.5% (inactive) and 39.1% (inactive).
Still for that read-out and setting: under `Cc1cc(O)c2c(c1)C(=O)c1cc(O)cc(O)c1C2=O` stands 86.1% (inactive) and 91.1% (inactive).
In the case of `CCN(CC)CCC(CNc1ccnc2cc(Cl)ccc12)c1ccc(OC)cc1` (stereo unspecified), the growth was 71.4% (inactive) and 60.8% (inactive).
As for `COc1cc2nc(N3CCC[C@@H](NC(=O)C4COc5ccccc5O4)C3)nc(N)c2cc1OC` (stereo partly specified), the growth was 104% (inactive) and 103% (inactive).
Still for that read-out and setting: under `NC(=S)NN=C1CCC(C2CCCCC2)CC1` (stereo unspecified) stands 82.3% (inactive) and 82.5% (inactive); under `Cc1ccc2nc3c(nc2c1)-c1cccc2cccc-3c12`, 81.2% (inactive).
On to `CCN(CC)CCCC(C)Nc1ccnc2cc(Oc3ccccc3)ccc12` (stereo unspecified), for which the growth is 71.2% (inactive) and 74.4% (inactive).
On to `CN1C(=O)C(N=Nc2ccc([N+](=O)[O-])cc2)SC1=S` (stereo unspecified), for which the growth was 62.4% (inactive) and 69.3% (inactive).
Turning to `COc1ccccc1NC(=O)OCC#CCOC(=O)Nc1ccccc1OC`, the growth was 107% (inactive) and 92.4% (inactive).
Turning to `O[C@H](c1cc(C(F)(F)F)nc2c(C(F)(F)F)cccc12)[C@@H]1CCCCN1`, the growth was 65.9% (inactive) and 55.1% (inactive).
For the compound `N#C/C(=C1C=C/C(=N/O)C(Br)=C/1)c1ccccc1`, the growth is 32.7% (inactive).
As for `COc1ccc(/C(C#N)=C/c2ccccn2)cc1`, the growth is 101% (inactive) and 115% (inactive).
Consider `CC(=O)Oc1cc(C(=O)O)cc(OC(C)=O)c1OC(C)=O`, for which the growth is 93.9% (inactive) and 99.7% (inactive).
The same measure, in the same setting: for `COc1ccc(Cn2c(NCCN=C(N)N)nc(=O)n(Cc3ccc(F)cc3)c2=O)cc1` the value was 91.4% (inactive) and 68.8% (inactive).

For a further assay, the system named is UO-31 renal. Described as above. To be noted: 10 µM unless noted.
For `CC1CCCC(=O)O1` (stereo unspecified), the growth is 92.8% (inactive) and 76.7% (inactive).
For the compound `Cc1ccc(S(=O)(=O)NCN2C(=O)c3ccccc3C2=O)cc1`, the growth is 92.3% (inactive).
Still for that read-out and setting: for `O=C(N/N=C/c1cccc2ccccc12)C1CC1` the value was 90.1% (inactive) and 102% (inactive).
Regarding `CN(C)CCCNC1=C(Cl)C(=O)c2ccccc2C1=O`, the growth is 73.8% (inactive) and 47.6% (inactive).
Regarding `COc1ccc2nc(Cl)cc(C)c2c1`, the growth is 84.9% (inactive) and 107% (inactive).
For the compound `CN(C)c1ccc(C(=C2C=CC(=[N+](C)C)C=C2)c2ccccc2Cl)cc1`, the growth is -28.9% (active) and -12.3% (active).
`OCc1ccccn1`: the growth is 97.9% (inactive).
For `Nc1ccccc1SC1CC(=O)N(c2cccc3ccccc23)C1=O` (stereo unspecified), the growth is 68.6% (inactive).
Regarding `CC(=O)Nc1cccc2c1CCCC2`, the growth was 88.2% (inactive) and 91% (inactive).
With `CCN1CCN(CCNc2nccc(-c3c(-c4cccc(O)c4)nc4sccn34)n2)S1(=O)=O`, the growth is 67.9% (inactive) and 58.3% (inactive).
`NC(=O)c1ccccc1OCC(O)CO` (stereo unspecified): the growth is 99.7% (inactive).
As to `Nc1ccccc1Nc1ccccc1`, the growth is 45.3% (inactive) and 49.6% (inactive).
Still for that read-out and setting: for `N/C(=N\N=C\c1ccc2c(c1)OCO2)N/N=C\c1ccc2c(c1)OCO2` the value was 99.5% (inactive) and 77.3% (inactive); for `N#C/C(=C/c1c(O)ccc2ccccc12)C(N)=O`, 54% (inactive).
As for `Oc1ccc(/C=C/c2ccccc2)cc1`, the growth was 17.8% (inactive) and 11.6% (inactive).
`COc1ccc2ccccc2c1/C=N/N1CCCCC1`: the growth is 88.9% (inactive).
With `O=C(Nc1cccc(-n2ccc3c(NC(=O)c4ccccc4)nccc32)c1)c1ccc(Cl)c(C(F)(F)F)c1`, the growth is 7.05% (active) and 75.7% (inactive).
Regarding `CCOc1ccc(Nc2c3ccccc3nc3ccccc23)cc1`, the growth was 62.8% (inactive) and 0.768% (active) and 1.99% (active).
As to `CCOc1ccc2cc(-c3nn(CC4CCN(C)CC4)c4ncnc(N)c34)ccc2c1`, the growth is 60.7% (inactive) and 62.9% (inactive).
Take `C[N+](C)(C)CN1C(=O)c2ccccc2C1=O`: the growth is 97.3% (inactive).
Same read-out and setting: under `S=C(S)N1CCCC1` stands 88.3% (inactive) and 76.4% (inactive); under `O=C1C2=C(C(=O)c3ccccc31)C(O)(S(=O)(=O)O)C(O)(S(=O)(=O)O)C1N=CC=CC21` (stereo unspecified), 42.2% (inactive) and -0.599% (active).
As for `Cc1cc(O)c2c(c1)C(=O)c1cc(O)cc(O)c1C2=O`, the growth is 76.6% (inactive) and 71.2% (inactive).
As to `CCN(CC)CCC(CNc1ccnc2cc(Cl)ccc12)c1ccc(OC)cc1` (stereo unspecified), the growth was -5.93% (active) and -3.07% (active).
As to `O=[N+]([O-])c1ccc2nc3c4ccccc4c4ccccc4c3nc2c1`, the growth was 75.3% (inactive).
For the compound `COc1cc2nc(N3CCC[C@@H](NC(=O)C4COc5ccccc5O4)C3)nc(N)c2cc1OC` (stereo partly specified), the growth is 85.7% (inactive) and 65.2% (inactive).
Take `NC(=S)NN=C1CCC(C2CCCCC2)CC1` (stereo unspecified): the growth is 69.3% (inactive) and 45.9% (inactive).
Take `CCOC(=O)c1sc(N)nc1-c1ccccc1`: the growth is 85.4% (inactive).
Turning to `Cc1ccc2nc3c(nc2c1)-c1cccc2cccc-3c12`, the growth was 63.1% (inactive).
Take `CC(C)N=c1cc2n(-c3ccc(Cl)cc3)c3ccccc3nc-2cc1Nc1ccc(Cl)cc1`: the growth is 27.9% (inactive) and -17% (active) and -5.99% (active).
In the case of `CCN(CC)CCCC(C)Nc1ccnc2cc(Oc3ccccc3)ccc12` (stereo unspecified), the growth was 49.2% (inactive) and 50.6% (inactive).
Turning to `CN1C(=O)C(N=Nc2ccc([N+](=O)[O-])cc2)SC1=S` (stereo unspecified), the growth is 37.2% (inactive) and 49.9% (inactive).
Consider `COc1ccccc1NC(=O)OCC#CCOC(=O)Nc1ccccc1OC`, for which the growth was 71.4% (inactive) and 80.2% (inactive).
As to `O[C@H](c1cc(C(F)(F)F)nc2c(C(F)(F)F)cccc12)[C@@H]1CCCCN1`, the growth was 50.5% (inactive) and 31.7% (inactive).
Regarding `N#C/C(=C1C=C/C(=N/O)C(Br)=C/1)c1ccccc1`, the growth was 36.7% (inactive).
As to `CC1=C[C@H]2c3c(c(O)c(O)c4oc5cc(O)cc(O)c5c(=O)c34)[C@H](c3cc(O)c(O)c4oc5cc(O)cc(O)c5c(=O)c34)[C@H]2C(C)(C)C1`, the growth was -5.69% (active) and -75.2% (active).
As to `COc1ccc(/C(C#N)=C/c2ccccn2)cc1`, the growth is 95.5% (inactive) and 98.9% (inactive).
On the same count and under the same terms, under `CC(=O)Oc1cc(C(=O)O)cc(OC(C)=O)c1OC(C)=O` stands 96.7% (inactive) and 98.2% (inactive); under `COc1ccc(Cn2c(NCCN=C(N)N)nc(=O)n(Cc3ccc(F)cc3)c2=O)cc1`, 77.7% (inactive) and 75.3% (inactive).
